# HIF-2a block: HIF-2a inhibition; inhibition, % at 18.8 µM; actives 0.72% (n = 360,000); 786-0 RCC cells HIF-2a reporter, luciferase luminescence, overnight;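 active = inhibition of the luminescence signal of 40% or more relative to plate controls, in a single-dose primary screen at 18.75 µM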
# EBV LMP1 NFkB: Epstein-Barr LMP1 NF-kappaB reporter inhibition; LMP1-induced NF-kappaB luciferase reporter cells, luminescence; inhibition, % at 12.5 µM; actives 0.69% (n = 350,000); in the data active = inhibition above about 41%; inconclusive = no clear call, values can overlap the other calls;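 also: 0% = neutral control wells and 100% = reference inhibitor control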
# TRPM1 prom inh: reduces MITF-dependent TRPM1 promoter luciferase signal; AID 488899; inhibition, % at 12.5 µM; SK-MEL-5 TRPM1 promoter luciferase, 24 h; actives 0.83% (n = 330,000);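 active = mean inhibition across replicates of 60% or more, whatever share of single replicates reaches that level; inconclusive = some that reach 60%, reason not given; inactive = mean inhibition across replicates below 60%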
# Shn3 inh set2: Schnurri-3 reporter inhibition in Clone20 osteoblasts. inhibition, % at 12.5 µM. actives 0.52% (n = 360,000). Clone20 osteoblast Shn3 3'UTR firefly luciferase, 24 h;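 active = mean inhibition of at least 75% with every replicate also reaching 75%; inconclusive = mean inhibition at least 75% but some replicate below; inactive = mean inhibition below 75%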;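 also: 0% = median of neutral control wells and 100% = pilot-screen positive control compound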
# TWEAK-Fn14 inh: TWEAK-Fn14 signaling inhibition | TWEAK-stimulated Fn14 reporter cells, luciferase luminescence, 8 h | inhibition, % at 10 µM | actives 2% (n = 360,000) | AID 1159606; in the data active = inhibition above about 50%
# TROY NFkB inh: inhibitors of TROY-dependent NF-kB signaling; Q293 LMP1-TROYcd NF-kB luciferase reporter, 4 h; inhibition, % at 10 µM; actives 0.98% (n = 360,000);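 active = compounds whose plate-normalised and pattern-corrected inhibition of the luciferase reporter signal at the single screening dose is 50% or more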
# The depositor's hits bear a star; ? = inconclusive; . = no result given. Compounds with a hit are over-represented: about 3.4% of the library has one in this group of screens.
SMILES,HIF-2a block,EBV LMP1 NFkB,TRPM1 prom inh,Shn3 inh set2,TWEAK-Fn14 inh,TROY NFkB inh
CN1C(=O)C(=O)/C(=C(/O)c2ccccc2)C1c1ccc(Br)cc1 (stereo not drawn),21.6,6.2,-5.0,-5.6,8.1,5.5
COc1ccccc1NC(=O)c1ccc(CS(=O)(=O)c2ccc(C)cc2)cc1,11.6,0.9,1.6,45.7,-3.9,11.4
CCN(CC)CCC(=O)Nc1cccc2c1C(=O)c1ccccc1C2=O,34.1,-38.3,70.9*,-18.9,-26.0,-102.9
CCCn1cc(SCC(=O)NCC2CCCO2)c2ccccc21 (stereo not drawn),-103.5,-7.8,.,-4.9,0.4,-39.5
CCCC(=O)NC(c1ccc(C(C)C)cc1)c1ccc2cccnc2c1O (stereo not drawn),18.3,61.9*,49.4,90.9*,29.2,33.7
CC(Oc1ccc(Cl)cc1Cl)C(=O)OCC(=O)c1c(N)n(C)c(=O)n(C)c1=O (stereo not drawn),10.7,2.3,-10.7,-5.1,-17.4,-3.1
CCn1c(SC(C)C)nnc1-c1c[nH]c2ccccc12,-40.9,83.9*,-6.4,-16.2,2.8,-10.3
Cc1cccc(N2CCN(C(=O)C3CCN(S(=O)(=O)c4cccc5nsnc45)CC3)CC2C)c1 (stereo not drawn),19.1,13.6,8.3,.,56.2*,9.8
Cc1csc(NC(=O)C2CC(=O)N(c3ccc4c(c3)OCCO4)C2)n1 (stereo not drawn),-0.4,7.6,-1.1,3.3,-7.2,-21.7
CN(Cc1ccccc1)C(=O)c1ccc(NC(=O)Cc2ccc(NC(=O)C3CCN(C(=O)CCc4ccccc4)CC3)cc2)cc1,9.6,2.6,13.8,51.4,18.2,19.0
Nc1c(C(=O)O)cnc2c(-c3ccc(Cl)cc3)cnn12,-118.6,-15.7,4.5,-43.4,67.4*,14.9
COc1cc(O)c(CC=C(C)C)c(O)c1C(=O)CCc1ccc(O)cc1,-303.3,-41.7,-11.1,-3.1,81.2*,70.8*
COCCn1c(SCc2ccc(C(=O)OC)o2)nnc1-c1c[nH]c2ccccc12,-4.2,47.1*,-6.9,-7.4,-19.1,2.8
CCO/N=C(\N)c1[nH]ncc1Br,15.2,-1.2,9.0,12.3,12.0,-1.5
COC(=O)[C@@]12C[C@@H](CC(=O)NCC34CC5CC(CC(C5)C3)C4)C(=O)N(Cc3ccco3)C1=CCC(C)(C)C2,3.8,.,.,.,.,.
O=C(C1CC1)N1CCc2cc(Br)cc(S(=O)(=O)NCCCN3CCCCC3)c21,8.7,-6.9,2.6,-2.6,-11.3,3.4
CCN1CCOC(CC(=O)Nc2ccc([N+](=O)[O-])cc2)C1=O (stereo not drawn),18.3,5.2,-2.6,1.0,14.2,-0.9
COc1ccccc1C(=O)COC(=O)c1ccc(-n2cnnn2)cc1,-19.1,2.7,-23.9,-0.2,-25.8,-32.5
Cc1cc2cc(CNC(=O)C(C)Oc3ccccc3)ccc2n1C (stereo not drawn),23.2,-5.9,5.4,13.0,-6.2,1.8
O=c1cnn(Cc2ccc(F)cc2)c2ccccc12,15.6,-3.1,-5.3,5.9,-2.9,-20.2
CCCCC[C@@H](C)N1C[C@H](COCc2ccccc2)Oc2cc(N3CCC[C@H]3COC)ccc2S1(=O)=O,7.5,.,.,.,3.6,0.6
CC(CN1CCCCC1)OC(=O)c1ccc2c(c1)OCO2 (stereo not drawn),-21.5,43.1*,10.9,-14.7,9.9,-27.6
O=C(NCCC1=CCCCC1)C1CC(=O)N(Cc2ccccc2)C1 (stereo not drawn),4.3,-3.2,4.5,-6.6,94.9*,4.7
CCOC(=O)/C=C/S(=O)(=O)c1ccc(NC(C)=O)cc1,38.7,38.2,92.2*,96.5*,3.4,33.5
CC(C)(C)C(=O)Nc1sc2c(c1C#N)CCC2,7.6,-0.3,0.3,-12.5,-1.3,-3.1
SMILES,HIF-2a block,EBV LMP1 NFkB,TRPM1 prom inh,Shn3 inh set2,TWEAK-Fn14 inh,TROY NFkB inh
CC(CCc1ccccc1)NC(=O)COC(=O)c1cc(NS(=O)(=O)c2ccc(Cl)c([N+](=O)[O-])c2)ccc1O (stereo not drawn),54.5*,-9.5,3.1,-36.3,-16.1,44.5
Cc1ccc(NC(=O)COC(=O)Cc2c[nH]c3ccccc23)cc1F,9.1,-2.5,14.9,-3.0,-15.2,-3.8
CC1(C(=O)NCC2CC2)Cc2c(-c3ccc4c(c3)OCO4)ccnc2O1 (stereo not drawn),11.7,.,.,6.9,12.1,13.1
COc1ccccc1NC(=O)COC(=O)C1CC(=O)N(c2ccc3c(c2)OCCO3)C1 (stereo not drawn),12.4,2.1,-0.6,-2.1,64.1*,20.0
O=C(Nc1nnc(-c2ccccc2)o1)NC1CCCCC1,-121.8,67.8*,25.5,-35.4,0.3,-30.9
COc1cccc(C(=O)CC(=O)C(=O)Nc2cc(OC)ccc2OC)c1,10.2,-2.3,0.5,3.3,21.2,-18.6
Cc1cccc(-n2c(C)cc(C=C3C(=O)c4ccccc4C3=O)c2C)c1,-19.8,9.8,-3.2,-13.4,91.9*,79.7*
O=C(O)C(Cc1c[nH]c2ccccc12)NS(=O)(=O)c1cccc(Cl)c1Cl (stereo not drawn),15.6,-4.2,4.3,-6.2,6.2,-11.0
CCC(=O)Oc1oc(-c2ccccc2)nc1C=Nc1ccc(C)cc1,14.9,2.1,-4.4,-3.7,10.4,72.0*
CN(C)C(=O)N1CCN(S(=O)(=O)c2ccc3ccccc3c2)CC1,7.9,-0.1,-15.6,10.1,101.1*,-8.5
COc1cccc(OC)c1C(=O)NCCNc1nc2cc(C)cc(C)c2cc1C#N,-2.5,.,.,.,.,.
COc1ccc(NC(=O)/C(C#N)=C/c2cc(C)n(-c3ccc(N4CCOCC4)c([N+](=O)[O-])c3)c2C)cc1,4.4,44.5*,40.9,72.6,78.9*,37.6
CCOC(=O)/C=C/C(=O)Nc1cc(S(=O)(=O)Nc2ccc(OC)cc2)ccc1N1CCOCC1,-16.4,-20.8,55.1,9.5,56.4*,24.8
CNC(=O)c1ccc(CN(C)C(=O)c2cccc(S(=O)(=O)N3CCc4ccccc4C3)c2)cc1,15.9,-2.3,.,13.2,7.3,-5.5
Cc1[nH]c2ccccc2c1C(=O)CSc1ccccc1,-172.3,-12.4,-14.1,-54.6,-14.6,-60.9
Cc1ccc(-n2cc(CNCC3CC(=O)N(C4CC4)C3)c(-c3cccc(C)c3)n2)cc1 (stereo not drawn),-39.9,2.9,-10.7,0.0,-4.7,51.6*
COC(=O)c1c(C)oc2ccc(N(C(=O)c3ccncc3)S(=O)(=O)c3ccccc3)cc12,18.8,11.4,8.4,68.9,29.0,48.9
Cc1ccc(C(=O)OCC(=O)N2CCC(c3ccccc3)=N2)cc1,-13.1,-4.6,2.1,7.7,-1.4,-14.1
CN=c1scc(-c2cccs2)n1/N=C/c1ccccc1O,90.1*,84.5*,86.9*,89.8*,108.0*,88.2*
COc1cccc(CNc2nc3cc(-c4cccc(Cl)c4)sc3c(=O)n2C)c1OC,-90.7,.,.,18.4,50.3*,10.2

# Screening results: PubChem, several laboratories
